Test results published in PubChem BioAssay AID2401 (Southern Research Specialized Biocontainment Screening …, 2010).
In all, about 2,200 compounds went through this assay and about 530 (24%) were called active. These entries were drawn from the full list. Results with a measured potency or affinity are listed apart. Values without a mark were called inactive.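 Rule for the calls: active = inhibition above a set limit at one or more concentrations of the dose series; inactive = inhibition under that limit at every dose.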

assay: nmpC-GFP reporter counter-screen in S. Typhimurium, dose response, counter-screen for PhoP regulon inhibitor project, Salmonella Typhimurium, GFP fluorescence (AID 2401); conditions: 4 h; series mostly up to 150 µM; inhibition: at the top concentration;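 note: S. typhimurium with Mg-insensitive nmpC-GFP reporter grown at 10 µM Mg2+; drop in reporter fluorescence reflects general culture growth inhibition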

Row | SMILES | inhibition [%]
1 | CN(c1ccccc1)S(=O)(=O)c1cc(C(=O)Nc2nc3ccccc3[nH]2)ccc1Cl | 19.4
2 | O=C(CSc1nnnn1-c1ccccc1)CC(=O)Nc1ccc(Cl)cc1 | 14.4
3 | Cc1cccc(C(=O)NC(=S)Nc2ccc(N3CCOCC3)cc2)c1 | 0.18
4 | CCOC(=O)CSc1n[nH]c(NC(=O)c2cccc(C)c2)n1 | 5.34
5 | CCn1cc(C(=O)O)c(=O)c2cc(F)c(N3CCN(C(=S)NC(=O)c4ccccc4Cl)CC3)cc21 | 10.2
6 | CCCS(=O)(=O)N1CCCC(C(=O)N2CCN(c3ccccn3)CC2)C1 (stereo not drawn) | -39.9
7 | COc1cc(NC(=O)CSc2nnnn2Cc2ccc3c(c2)OCO3)cc(OC)c1 | -22
8 | Cc1cccc(-n2ncc3c(NCc4ccc5c(c4)OCO5)ncnc32)c1 | -0.19
9 | O=C1Nc2ccccc2C(O)(C(=O)N2CCCCC2)N1c1ccccc1 (stereo not drawn) | 6.65
10 | Cc1cccnc1N(C(=O)Nc1ccccc1)C1=NCC(C)(C)S1 | -9.61
11 | Cc1nn(-c2ncc(C(F)(F)F)cc2Cl)c(=O)n1-c1cccc(Cl)c1 | -28.3
12 | CCCc1ccc(C(=O)CCC(=O)O)cc1 | 8.77
13 | COc1ccc(OC)c(C(C(=O)NCc2ccco2)N(C(=O)Cn2nnc3ccccc32)C(C)C)c1 (stereo not drawn) | 0.89
14 | COc1ccc(C2C=C(c3ccc(Cl)cc3)Nc3nc(NC(C)=O)nn32)cc1 (stereo not drawn) | -22.6
15 | C=CCn1c(C)cc(C(=O)CSc2nc(N)cc(N)n2)c1C | 5.49
16 | Cc1ccc(C(C(=O)NCc2ccco2)N(CCc2ccccc2)C(=O)Cn2nnc3ccccc32)o1 (stereo not drawn) | 7.54
17 | O=C(CN1CCC(NC(=O)c2cccc(F)c2)CC1)NCc1ccccc1F | -33.2
18 | CCCOc1ccc(C(=O)CCC(=O)OCC(=O)N2CC(=O)Nc3ccccc32)cc1 | 2.02
19 | CCCOc1ccc(C(=O)N2CCCC2C(=O)O)cc1 (stereo not drawn) | 20.2
20 | CCn1cc(C(=O)O)c(=O)c2cc(F)c(N3CCN(S(=O)(=O)c4ccc(NC(C)=O)cc4)CC3)cc21 | 26.4
21 | COc1cccc(C2C3=C(Nc4[nH]n(-c5ccccc5)c(=O)c42)c2ccccc2C3=O)c1 (stereo not drawn) | 14.4
22 | COC(=O)c1sc2ccccc2c1-n1cccc1C(=O)C(=O)Nc1ccc(Cl)cc1 | 10.6
23 | COc1cccc(-n2c(SCC(=O)Nc3ccc4c(c3)CCC4)nc3ccccc3c2=O)c1 | -5.47

Row | SMILES | inhibition [%]
24 | CCOC(=O)C(NC(=O)c1cccc(Cl)c1)(OCc1ccccc1)C(F)(F)F (stereo not drawn) | -24.6
25 | COc1ccccc1CC1(C)NC(=O)N(CC(=O)N2CC(C)OC(C)C2)C1=O (stereo not drawn) | -10.6
26 | Cn1c(NCc2cccs2)nc2ccccc21 | -7.22
27 | COc1ccc(OC)c(S(=O)(=O)N(C)CC(=O)N2CCc3ccccc3C2)c1 | -5.92
28 | CCCC(=O)c1c[nH]c(C(=O)NCCCN2CCOCC2)c1 | 0.18
29 | O=S(=O)(Nc1ccc2ccccc2c1)c1ccccc1 | -2.94
30 | COc1ccc(N2CCN(C(=O)Nc3ccc(S(=O)(=O)N(C)C)cc3)CC2)cc1 | 7.43
31 | CCc1nc2ccccc2c2nc3ccccc3n12 | -30
32 | COC(=O)C1C(=O)C=C(N2CCOCC2)CC1(C)C (stereo not drawn) | -12.9
33 | COC(=O)c1ccc2c(=O)n(CCN3CCOCC3)c(SCC(=O)C(C)(C)C)nc2c1 | -19.7
34 | CN(C)C(=O)c1cn(N(C)c2ncc(C(F)(F)F)cc2Cl)c(=O)c2ccccc12 | -20.6
35 | Cc1nc2ccccc2n1CC(=O)NCc1ccccc1 | -22
36 | CCOc1ccc(N/C=C/C(=O)c2ccc(OC)cc2)c([N+](=O)[O-])c1 | -5.92
37 | O=C(/C=C/c1ccco1)NC(=S)Nc1ccc(N2CCCC2)cc1 | 24.7
38 | O=C1CSC(=S)N1c1ccc(F)cc1 | -4.19
39 | O=C1N=c2ccccc2=C1c1[nH]c(=S)[nH]c1O | -22.2
40 | Cc1ccccc1-n1nc(-c2ccc(N)cc2)cc1N | -24.9
41 | CC(=O)N(Cc1ccc(Cl)cc1)c1cnccn1 | -4.99
42 | NCCCC[C@H]1CN=C(N)N1CCC12CC3CC(CC(C3)C1)C2 | 13.8
43 | CCN(c1ccc(OCC(=O)OCC(=O)Nc2ccc(F)c(F)c2F)cc1)S(=O)(=O)c1ccccc1 | 14.7
44 | COc1ccc2nc(SCC(=O)N(C)C3CCCCC3)c(C#N)cc2c1 | -1.82
45 | CC1CCC(NC(=O)C2c3ccccc3C(=O)N2Cc2cccs2)CC1 (stereo not drawn) | -19.1
46 | Cc1ccc(Nc2nc(CSc3nnc(-c4ccc(F)cc4)n3C)cs2)cc1 | -19.6

Row | SMILES | inhibition [%]
47 | CCOc1ccc(NC(=O)Nc2cccs2)cc1 | -29
48 | CC(=O)c1sc(NC(=O)COc2ccc([N+](=O)[O-])cc2)nc1C | 14.3
49 | CCOC(=O)C1=C(C)NC(=O)NC1c1ccsc1 (stereo not drawn) | -24.7
50 | O=C1c2ccccc2C(=O)N1c1cccc(-c2csc(Nc3ccc4c(c3)OCO4)n2)c1 | 10.1
51 | COC(=O)Cn1cc(C(=O)c2ccco2)c2ccccc21 | -30.2
52 | COC(=O)c1sccc1NC(=O)c1csc2c1CCCC2 | -24.4
53 | COCCNC(=O)CSCc1c(F)cccc1Cl | -15.6
54 | Cn1ncc(Br)c1C(=O)NCc1cccs1 | -29.5
55 | CCOC(=O)c1cnc(SCC(=O)Nc2ccc(N3CCOCC3)c(Cl)c2)nc1N | -13.4
56 | CCOC(=O)N1CCC(NC(=O)CCC(=O)c2ccccc2)CC1 | -5.35
57 | CNC(=O)c1ccc(-c2ccc(F)cc2)s1 | 12.7
58 | CCCCOC(=O)CSc1nc2c(c(=O)[nH]c(=O)n2C)n1C/C=C(\C)Cl | -17.7
59 | CCCN(CCC)CCCNS(=O)(=O)c1ccc2c(c1)oc(=O)n2C | -23.9
60 | O=C1c2[nH]nc(-c3ccccc3O)c2C(c2ccc(F)cc2)N1Cc1ccco1 (stereo not drawn) | -41.3
61 | COc1ccc(NC(=O)CSc2nnc(-c3cccs3)n2Cc2ccco2)cc1OC | -27.4
62 | COc1ccc(OC)c(C2C=C(C34CC5CC(CC(C5)C3)C4)NC(=S)N2)c1 (stereo not drawn) | -4.42
63 | Cc1cc(C)nc(/N=C(\N)Nc2ccc(SC(F)F)cc2)n1 | -7.52
64 | CCn1c(Cc2ccccc2)nnc1SCC(=O)Nc1ccc(S(N)(=O)=O)cc1 | -32.2
65 | CCCc1[nH][nH]c(=O)c1C(c1ccc(Br)cc1)C(C#N)C#N (stereo not drawn) | -7.87
66 | Cc1[nH][nH]c(=O)c1C(c1ccc(O)c([N+](=O)[O-])c1)c1c(C)[nH][nH]c1=O | 7.62
67 | CN(CCC(=O)Nc1ccc(Br)cc1)Cc1ccccc1 | 0.43
68 | CCCc1nc2c(o1)CC(CC(C)SCC)CC2=O (stereo not drawn) | -25.4
69 | O=C(Nc1ccc(Cl)cc1)N1CC=CCC1 | -6.77

Row | SMILES | inhibition [%]
70 | C/C(=N/NC(=O)Cc1cccn1C)c1ccccc1 | 0.24
71 | Nc1ccc2nc(SCC(=O)Nc3ccc(N4CCOCC4)c(Cl)c3)sc2c1 | 13.4
72 | COc1cccc(NS(=O)(=O)c2c(C)cc(C)cc2C)c1 | -7.85
73 | COc1ccc(-c2ccc(C#N)c(SCC(=O)NCCc3ccccc3)n2)cc1OC | 0.91
74 | Cc1ccc(Nc2nc(Cl)nc(N(C)C#N)n2)cc1 | 2.65
75 | c1csc(C2Nc3cccc4cccc(c34)N2)c1 | 0.19
76 | Clc1ccc(OCCn2ccnc2)c2ccccc12 | -0.92
77 | CCOCC(=O)Nc1ccc(F)c(F)c1 | 4.86
78 | Cc1ncoc1C(=O)Nc1cccc(Cl)c1 | 15.7
79 | COCCNC(=S)N(Cc1cccnc1)Cc1ccc(OC)c(OC)c1 | -20.2
80 | O=C1NC(=O)C(=C2CCCCCC2)S1 | 36.9
81 | Nc1cc(N2CCCCC2)c(Cl)cc1[N+](=O)[O-] | -15.6
82 | Cc1ccc(N2C(=O)CC(Nc3ccccc3)C2=O)cc1 (stereo not drawn) | 11.4
83 | COc1ccc(-c2nnc(SCCC(=O)O)n2-c2ccccc2)cc1 | -26.7
84 | Nc1nc(-c2ccc3c(c2)OCCO3)cs1 | -21
85 | Cc1ccc(C)c(NC(=S)NCCSc2ccc(Cl)cc2)c1 | -14.8
86 | CCc1cc2c(NCCC(=O)O)nc(C)nc2s1 | -11.1
87 | CC(=O)Nc1ccc(-c2nnc(SCc3c(C)cc(C)cc3C)n2C)cc1 | -11.1
88 | c1ccc(CSc2snnc2-c2ccccc2)cc1 | -31.4
89 | CCn1c(SCC(=O)Nc2ccc3c(c2)oc2ccccc23)nnc1-c1ccc(N)cc1 | 2.44
90 | NNC(=O)CNC(c1ccccc1)c1cc(Br)ccc1NC(=O)c1ccc(Br)cc1 (stereo not drawn) | 13.7
91 | Cc1cccc(N2CCN(CC(=O)Nc3nccs3)CC2)c1C | -13.5
92 | FC(F)(F)c1cccc(NC(=S)NCCN2CCOCC2)c1 | -6.17

Row | SMILES | inhibition [%]
93 | Cc1cc(C)cc(-n2c(C)cc(C=C(C#N)C#N)c2C)c1 | -13.9
94 | CCOC(=O)C1=C(C)Nc2nc3ccccc3n2C1c1cccs1 (stereo not drawn) | -23.9
95 | Cc1ccc(C(=O)Oc2cccc(NC(=O)c3cccs3)c2)cc1S(=O)(=O)N1CCOCC1 | 1.74
96 | COc1c(Cl)cnn(-c2ccc(C)cc2)c1=O | -8.06
97 | CCc1c(C)c2cc(Cl)c(O)c(CN3CCCCC3)c2oc1=O | -17.8
98 | CCc1ccc(NC(=O)c2noc3c2CCc2ccccc2-3)cc1 | -4.07
99 | C=CCOc1ccc(/C=N/NC(=O)CN(c2cc(Cl)ccc2OC)S(=O)(=O)c2ccc(C)c([N+](=O)[O-])c2)cc1 | 4.39
100 | O=C(NCCc1cn2ccccc2n1)c1ccccc1F | 0.92
101 | Cc1nc(SCC(=O)NC(C)c2ccccc2)c2oc3ccccc3c2n1 (stereo not drawn) | -19.4
102 | COc1ccc(C(=O)N2CCc3cc(OC)c(OC)cc3C2)cc1OC | -1.95
103 | Cc1ccc(S(=O)(=O)NNC(=O)c2ccc(O)cc2)cc1 | -8.07
104 | CCOC(=O)c1sc(NC(=O)Nc2ccc(Cl)cc2)cc1C | -2.19
105 | COc1ccccc1NC(=S)NC(=O)C(C)(C)C | -16.6
106 | CCc1ccc2[nH]c(=O)c(CN(Cc3ccccc3)C(=O)Nc3ccccc3OC)cc2c1 | -16.5
107 | COc1ccccc1N1CCN(C(=O)c2cccc3c(=O)c(C)c(-c4ccccc4)oc23)CC1 | -10.7
108 | CCN1C(=O)N/C(=C/c2ccc(Sc3ccc(C)cc3)o2)C1=O | 16.1
109 | CC(=O)c1cccc(NC(=O)Nc2cc3sccc3n2C)c1 | 15.5
110 | COc1cc(C2SCC(=O)N2c2nnc(C34CC5CC(CC(C5)C3)C4)s2)cc(OC)c1OC (stereo not drawn) | -11.2
111 | Brc1ccc(OCCn2ccnc2)cc1 | 22.6
112 | CCCCNC(=O)OC1CCS(=O)(=O)C1 (stereo not drawn) | -14.7
113 | O=c1c(Cl)c(Cl)cnn1Cc1ccccc1Cl | -23.5
